# From PubChem BioAssay (NCATS)
# Records with an inconclusive call do not appear. Unmarked numbers belong to inactive results. The call rests on the fitted dose curve; in most records, active means well fitted curve in the direction sought with a large enough effect; inconclusive means small, poorly fitted or top-dose-only effect, or another doubt; inactive means no such curve, though single readings can be large or run the other way.
# Experiment: qHTS Assay for Identifying Gametocytocidal Compounds (AID 743244);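 further: actives lower the fluorescent signal which means gametocytes are killed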
# Details: P. falciparum 3D7 stage III-V gametocytes, alamarBlue, 72 h; max response: active compounds read low
# Method in brief: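 Using 20,000 stage III–V 3D7 gametocytes per well, compounds were incubated 72 h under 37 °C/5% CO2. Viability was then assessed by 24 h alamarBlue reduction, measured fluorometrically at 525/598 nm.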
# On the % scale 0 is the no-effect control and ±100 the full control effect.
row,SMILES,max response
1,CCCC(=O)Nc1c(I)cc(I)c(CC(CC)C(=O)O)c1I (stereo not drawn),15%
2,O=P(O)(O)OC[C@H](O)CO,-1.62%
3,CC(=O)N[C@@H]([C@@H](O)[C@H](O)[C@H](O)CO)[C@@H](O)CC(=O)C(=O)O,14.7%
